SMARCA2 activ: SMARCA2 function activation, primary screen | MG213 cells, MMTV-luciferase reporter, dexamethasone, overnight | activation, % at 9.1 µM | 370,000 compounds, 1% hits | AID 652017; in the data active means activation above about 7.8%;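 further: 0% = vehicle wells and 100% = reference activator wells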
DAX1 inh-1: blocks DAX1 repression of SF-1 activated StAR promoter. HEK293T StAR-luciferase reporter, SF-1/DAX-1 repression relief. AID 652010. inhibition, % at 6.8 µM. 370,000 compounds, 1.1% hits;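 active means inhibition above the mean over all tested compounds plus 3 SD, cut at about 3.6% in these data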;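 further: 0% = DAX-1 cells with DMSO and 100% = cells lacking DAX-1 with DMSO; higher inhibition means more luminescence from relief of DAX-1 repression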
hgDAF-12 ag: agonists of H. glycines DAF-12 nuclear receptor; HEK293 GAL4-hgDAF12 UAS-luciferase reporter, agonist luminescence; normalized to butyrate control; activation, % at 6.8 µM; 370,000 compounds, 1.8% hits;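 active means activation above a cutoff set at the mean of all screened compounds plus 3 SD, cut at about 10% in these data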;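 further: 0% = DMSO wells and 100% = sodium butyrate wells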
ssDAF12 agonist: activators of S. stercoralis DAF-12 nuclear receptor; activation, % at 6.8 µM; HEK293 ssDAF-12/GRIP1 lit1-tk-luc reporter, luminescence; % of 3 µM dafachronic acid response; 370,000 compounds, 1% hits;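 active means activation above the mean over all tested compounds plus 3 SD, cut at about 0.9% in these data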;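 further: 0% = DMSO-only wells and 100% = 3 µM delta7-dafachronic acid wells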
DAX1 inh-2: inhibitors of human orphan nuclear receptor DAX1 (NR0B1). HEK293 Gal4-DAX1 luciferase reporter, luminescence. 340,000 compounds, 0.99% hits. inhibition, % at 6.75 µM. P51843;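 active means inhibition above the mean over all tested compounds plus 3 SD, cut at about 4.2% in these data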;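 further: 0% = DAX1-transfected cells with DMSO and 100% = empty-vector control cells with DMSO; inhibition shows as a rise in luminescence from relieved DAX1 repression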
Target sequence (P51843 207-470 limits assumed): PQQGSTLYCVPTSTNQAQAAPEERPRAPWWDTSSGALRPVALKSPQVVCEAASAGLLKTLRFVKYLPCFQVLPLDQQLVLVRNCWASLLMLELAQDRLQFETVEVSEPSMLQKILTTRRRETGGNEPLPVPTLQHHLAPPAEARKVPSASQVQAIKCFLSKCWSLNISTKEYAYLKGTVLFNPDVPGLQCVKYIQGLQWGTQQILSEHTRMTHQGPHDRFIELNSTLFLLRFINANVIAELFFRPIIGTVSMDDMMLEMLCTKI
hcDAF12 agonist: activators of H. contortus DAF-12 nuclear receptor | HEK293 hcDAF-12 lit1-tk-luc reporter, luminescence; 0% DMSO, 100% Δ7-dafachronic acid | AID 652067 | activation, % at 6.8 µM | 370,000 compounds, 1.4% hits;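 active means activation above the mean of all tested compounds plus 3 SD, cut at about 5.5% in these data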;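 further: 100% = response to 3 µM Δ7-dafachronic acid high control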
* hit, by the source's call. Shown are actives, neighbours in structure and some others; about 4.8% of the full set was active somewhere.

What do the screens show for `O=C(Nc1cc(C(F)(F)F)ccc1N1CCOCC1)c1cccs1`?
SMARCA2 activ: -1.1; DAX1 inh-1: -0.5; hgDAF-12 ag: 0.8; ssDAF12 agonist: -1.1; DAX1 inh-2: 4.6*; hcDAF12 agonist: -0.7

Results for CC(C)(C)OC(=O)CC(S(=O)(=O)c1ccccc1)S(=O)(=O)c1ccccc1 ?
SMARCA2 activ: 6.0; DAX1 inh-1: -0.5; hgDAF-12 ag: -0.2; ssDAF12 agonist: -1.2; DAX1 inh-2: 0.8; hcDAF12 agonist: -1.9

Results for COc1ccc(S(=O)(=O)N[C@H]2CC[C@H](CCNC(=O)c3ccccc3F)O[C@@H]2CO)cc1 ?
SMARCA2 activ: -5.0; DAX1 inh-1: 2.0; hgDAF-12 ag: -0.6; ssDAF12 agonist: -1.5; hcDAF12 agonist: 0.4

Results for CCCCSc1nnc(-c2ccccc2N)c(=O)[nH]1 ?
SMARCA2 activ: 7.8; DAX1 inh-1: 0.9; hgDAF-12 ag: 11.1*; ssDAF12 agonist: -0.3; DAX1 inh-2: 0.2; hcDAF12 agonist: 5.9*

Results for O=C(Cc1ccccc1[N+](=O)[O-])N/N=C/c1cccnc1 ?
SMARCA2 activ: 0.8; DAX1 inh-1: 1.3; hgDAF-12 ag: 0.3; ssDAF12 agonist: -0.3; DAX1 inh-2: 1.0; hcDAF12 agonist: 2.1

Results for CCOC(=O)N1CCC(NC(=O)Cn2ncc3ccccc32)CC1 ?
SMARCA2 activ: -0.1; DAX1 inh-1: 0.0; hgDAF-12 ag: 1.2; ssDAF12 agonist: -0.9; DAX1 inh-2: -0.5; hcDAF12 agonist: -1.2

How did CCCCOc1ccc(-c2[nH]ncc2C=O)cc1 do in these assays?
SMARCA2 activ: 1.4; DAX1 inh-1: 1.1; hgDAF-12 ag: 12.9*; ssDAF12 agonist: 0.1; DAX1 inh-2: 5.1*; hcDAF12 agonist: 3.6

How did CSCCC(NC(=O)OC(C)(C)C)C(=O)Oc1ccc2c(=O)c(-c3ccc4c(c3)OCCO4)coc2c1 (stereo not drawn) do in these assays?
SMARCA2 activ: 2.9; DAX1 inh-1: 3.3; hgDAF-12 ag: 10.9*; ssDAF12 agonist: 0.7; DAX1 inh-2: -0.4; hcDAF12 agonist: 5.7*

What do the screens show for `CCOC(=O)c1c(C)oc2cc(Cl)c(O)c(CN(C)C)c12`?
SMARCA2 activ: 4.7; DAX1 inh-1: 0.6; hgDAF-12 ag: 12.8*; ssDAF12 agonist: -1.1; DAX1 inh-2: -1.2; hcDAF12 agonist: -2.3

What do the screens show for `CCCCNc1cc(=O)n(C)c(=O)[nH]1`?
SMARCA2 activ: -0.4; DAX1 inh-1: -0.2; hgDAF-12 ag: -1.2; ssDAF12 agonist: -0.3; DAX1 inh-2: 8.1*; hcDAF12 agonist: -1.0

How did COc1ccc(C)c2sc(=NC(=O)C(C)C)n(C)c12 do in these assays?
SMARCA2 activ: 0.6; DAX1 inh-1: -1.3; hgDAF-12 ag: -1.4; ssDAF12 agonist: -1.1; DAX1 inh-2: 0.3; hcDAF12 agonist: 1.6

Results for O=C(CCC1CCCN(c2ncccn2)C1)NCc1ccc(F)c(F)c1 (stereo not drawn) ?
SMARCA2 activ: 2.5; DAX1 inh-1: -0.5; hgDAF-12 ag: -6.2; ssDAF12 agonist: -1.2; DAX1 inh-2: 0.1; hcDAF12 agonist: -3.1

Results for O=C(C1CCCO1)N1CCc2ccccc21 (stereo not drawn) ?
SMARCA2 activ: -4.1; DAX1 inh-1: 1.3; hgDAF-12 ag: 2.7; ssDAF12 agonist: 1.8*; DAX1 inh-2: -0.2; hcDAF12 agonist: 5.0

What do the screens show for `O=C(Nc1ccc(C2SCCS2)cc1)c1ccccc1`?
SMARCA2 activ: 7.6; DAX1 inh-1: 2.1; hgDAF-12 ag: 10.5*; ssDAF12 agonist: 1.6*; hcDAF12 agonist: 4.0

What do the screens show for `CC(C(=O)NC1CCCCC1)N1C(=O)C2C3C=CC(C3)C2C1=O` (stereo not drawn)?
SMARCA2 activ: 1.1; DAX1 inh-1: -0.2; hgDAF-12 ag: 0.4; ssDAF12 agonist: -0.5; DAX1 inh-2: -0.1; hcDAF12 agonist: -0.5

What do the screens show for `Nn1c(SCC(=O)Nc2ccccc2-c2ccccc2)nnc1-c1n[nH]c2c1CCC2`?
SMARCA2 activ: -0.5; DAX1 inh-1: -0.3; hgDAF-12 ag: -2.5; ssDAF12 agonist: -1.0; hcDAF12 agonist: -2.8

Results for Cc1ccc2c(c1)NC(=O)C(CC(=O)NCCN(C)C)O2 (stereo not drawn) ?
SMARCA2 activ: -3.9; DAX1 inh-1: -0.1; hgDAF-12 ag: -2.6; ssDAF12 agonist: -1.7; DAX1 inh-2: 3.8; hcDAF12 agonist: 2.8

How did COc1cccc(N2C(C(C)=O)=NN(c3ccccc3)C2c2ccc(N3CCOCC3)cc2)c1 (stereo not drawn) do in these assays?
SMARCA2 activ: -0.2; DAX1 inh-1: 1.2; hgDAF-12 ag: 10.9*; ssDAF12 agonist: 0.6; DAX1 inh-2: 1.3; hcDAF12 agonist: 1.4

Bioassay records: PubChem, The Scripps Research Institute Molecular Screening Center
